Experiment in all cases: DAPPL (digital affinity profiling via proximity ligation, sequencing); 10 mM Tris-HCl pH 7.5, 50 mM NaCl, 1 mM DTT, 4% glycerol, room temperature, 30 min; GST-TFs on glutathione beads, 16-mer random dsDNA library, 0.1% formaldehyde crosslink after washing; high values mean tight binding
For one assay, the target named is T1, EHF (Homo sapiens, UniProt Q9NZC4 1-300).
T1 sequence: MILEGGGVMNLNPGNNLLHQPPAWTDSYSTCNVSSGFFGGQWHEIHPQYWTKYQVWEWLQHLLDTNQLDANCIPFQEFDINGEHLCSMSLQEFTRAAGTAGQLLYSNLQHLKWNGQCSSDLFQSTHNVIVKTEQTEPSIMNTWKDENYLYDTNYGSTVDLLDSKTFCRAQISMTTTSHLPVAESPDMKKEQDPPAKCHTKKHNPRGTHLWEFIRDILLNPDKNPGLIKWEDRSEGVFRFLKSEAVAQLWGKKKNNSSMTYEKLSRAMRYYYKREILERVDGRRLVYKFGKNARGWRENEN
The conditions noted are these: protein: recombinant; tags: N-terminal GST; dsDNA, one strand shown. In short, it runs like this:
(§1)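 A tag-only sample was pooled with DNA-barcoded human transcription factors that had been expressed in yeast as GST fusions and captured on glutathione beads. The pools were incubated for 30 min at room temperature with 200 nmole of a random double-stranded 16-mer DNA library in Tris/NaCl/DTT/glycerol buffer, then washed, crosslinked with 0.1% formaldehyde, proximity-ligated (BsaI/T4 ligase, 1 h, 37 °C), PCR-amplified and sequenced on an Illumina NextSeq500. Binding signal is each hexamer's read frequency for a factor divided by its frequency for the tag-only sample.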

In a further assay the target is T2, ELK3 (Homo sapiens, UniProt P41970 1-407).
T2 sequence: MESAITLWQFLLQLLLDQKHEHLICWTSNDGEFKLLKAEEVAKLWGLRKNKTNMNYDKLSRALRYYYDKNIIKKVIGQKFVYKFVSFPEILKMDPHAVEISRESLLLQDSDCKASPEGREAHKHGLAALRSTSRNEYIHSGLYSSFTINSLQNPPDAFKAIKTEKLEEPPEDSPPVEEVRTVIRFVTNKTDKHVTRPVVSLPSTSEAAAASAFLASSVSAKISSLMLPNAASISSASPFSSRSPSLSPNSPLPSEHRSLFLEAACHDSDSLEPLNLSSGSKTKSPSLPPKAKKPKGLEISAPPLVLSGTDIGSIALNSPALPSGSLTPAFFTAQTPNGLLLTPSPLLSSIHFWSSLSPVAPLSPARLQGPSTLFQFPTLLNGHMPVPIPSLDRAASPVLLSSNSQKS
The conditions noted are these: protein: recombinant; tags: N-terminal GST; dsDNA, one strand shown. In short, it runs like this: as §1

Another assay has as its target HSF1 (Homo sapiens, UniProt Q00613 1-529). As to conditions: protein: recombinant; tags: N-terminal GST; chain copies: 3; dsDNA, one strand shown. In short, it runs like this: as §1
The target in a further assay is ELF4 (Homo sapiens, UniProt Q99607 1-663). The conditions noted are these: protein: recombinant; tags: N-terminal GST; dsDNA, one strand shown. In short, it runs like this: as §1
A further assay has as its target T3, ELK4 (Homo sapiens, UniProt P28324-2 1-405).
T3 sequence: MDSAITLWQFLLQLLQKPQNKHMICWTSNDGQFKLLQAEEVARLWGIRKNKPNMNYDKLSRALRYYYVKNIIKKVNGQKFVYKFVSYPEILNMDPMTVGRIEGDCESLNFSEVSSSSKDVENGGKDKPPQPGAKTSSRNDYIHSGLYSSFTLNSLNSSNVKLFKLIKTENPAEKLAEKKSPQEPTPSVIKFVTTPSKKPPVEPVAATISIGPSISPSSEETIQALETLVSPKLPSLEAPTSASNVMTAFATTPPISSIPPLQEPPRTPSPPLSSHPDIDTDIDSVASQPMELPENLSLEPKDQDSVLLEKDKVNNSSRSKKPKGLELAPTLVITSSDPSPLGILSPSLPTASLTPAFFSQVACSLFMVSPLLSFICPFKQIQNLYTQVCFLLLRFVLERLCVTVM
As to conditions: protein: recombinant; tags: N-terminal GST; dsDNA, one strand shown. In short, it runs like this: as §1

The next assay addresses T4, ELF3 (Homo sapiens, UniProt P78545 1-371).
T4 sequence: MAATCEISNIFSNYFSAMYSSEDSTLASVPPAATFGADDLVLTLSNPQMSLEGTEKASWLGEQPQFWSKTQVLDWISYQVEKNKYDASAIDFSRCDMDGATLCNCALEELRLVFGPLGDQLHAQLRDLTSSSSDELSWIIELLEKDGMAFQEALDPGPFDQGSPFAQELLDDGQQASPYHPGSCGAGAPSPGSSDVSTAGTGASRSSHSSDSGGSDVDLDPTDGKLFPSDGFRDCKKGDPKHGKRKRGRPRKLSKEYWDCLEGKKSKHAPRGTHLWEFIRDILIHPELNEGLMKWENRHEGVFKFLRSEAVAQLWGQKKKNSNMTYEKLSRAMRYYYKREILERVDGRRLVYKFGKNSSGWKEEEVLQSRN
As to conditions: protein: recombinant; tags: N-terminal GST; dsDNA, one strand shown. In short, it runs like this: as §1

Another assay has as its target CRX (Homo sapiens, UniProt O43186 1-299). As to conditions: protein: recombinant; tags: N-terminal GST; dsDNA, one strand shown. In short, it runs like this:
as §1

The target in the next assay is T5, ERF (Homo sapiens, UniProt P50548 1-548).
T5 sequence: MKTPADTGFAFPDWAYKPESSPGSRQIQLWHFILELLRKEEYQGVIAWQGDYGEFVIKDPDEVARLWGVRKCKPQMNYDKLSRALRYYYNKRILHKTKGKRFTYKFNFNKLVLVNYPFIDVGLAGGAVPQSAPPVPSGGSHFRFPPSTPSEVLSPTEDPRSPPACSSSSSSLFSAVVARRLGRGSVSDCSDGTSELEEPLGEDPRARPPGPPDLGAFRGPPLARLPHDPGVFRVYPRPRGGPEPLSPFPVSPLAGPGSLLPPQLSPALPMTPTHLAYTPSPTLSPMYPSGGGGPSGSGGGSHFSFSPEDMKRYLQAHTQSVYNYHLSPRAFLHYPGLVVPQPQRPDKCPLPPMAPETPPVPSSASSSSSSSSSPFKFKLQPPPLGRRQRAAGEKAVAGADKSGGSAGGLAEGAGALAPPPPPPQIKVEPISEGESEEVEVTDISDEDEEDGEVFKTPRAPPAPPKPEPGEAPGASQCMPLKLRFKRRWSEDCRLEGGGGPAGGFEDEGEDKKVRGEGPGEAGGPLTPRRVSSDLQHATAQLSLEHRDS
As to conditions: protein: recombinant; tags: N-terminal GST; dsDNA, one strand shown. In short, it runs like this: as §1

Another assay has as its target T6, ETV3L (Homo sapiens, UniProt Q6ZN32 1-361).
T6 sequence: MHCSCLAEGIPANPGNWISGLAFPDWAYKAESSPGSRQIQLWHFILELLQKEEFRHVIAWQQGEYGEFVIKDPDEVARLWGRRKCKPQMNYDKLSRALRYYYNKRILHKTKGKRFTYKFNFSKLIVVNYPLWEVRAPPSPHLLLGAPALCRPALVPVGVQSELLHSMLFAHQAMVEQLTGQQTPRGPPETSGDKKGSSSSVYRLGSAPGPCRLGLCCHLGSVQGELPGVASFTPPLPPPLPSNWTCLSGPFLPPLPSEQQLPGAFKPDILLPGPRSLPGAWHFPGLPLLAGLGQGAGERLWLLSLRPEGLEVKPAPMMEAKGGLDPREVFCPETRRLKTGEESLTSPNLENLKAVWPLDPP
As to conditions: protein: recombinant; tags: N-terminal GST; dsDNA, one strand shown. In short, it runs like this:
as §1

Another assay deals with T7, ETV3 (Homo sapiens, UniProt P41162-2 1-143).
T7 sequence: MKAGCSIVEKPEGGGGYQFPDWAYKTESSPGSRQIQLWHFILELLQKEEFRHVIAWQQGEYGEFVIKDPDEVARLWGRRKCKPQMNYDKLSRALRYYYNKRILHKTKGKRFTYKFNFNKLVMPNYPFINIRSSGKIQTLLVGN
The conditions noted are these: protein: recombinant; tags: N-terminal GST; dsDNA, one strand shown. In short, it runs like this: as §1

The target of another assay is T8, ETV7 (Homo sapiens, UniProt Q9Y603 1-341).
T8 sequence: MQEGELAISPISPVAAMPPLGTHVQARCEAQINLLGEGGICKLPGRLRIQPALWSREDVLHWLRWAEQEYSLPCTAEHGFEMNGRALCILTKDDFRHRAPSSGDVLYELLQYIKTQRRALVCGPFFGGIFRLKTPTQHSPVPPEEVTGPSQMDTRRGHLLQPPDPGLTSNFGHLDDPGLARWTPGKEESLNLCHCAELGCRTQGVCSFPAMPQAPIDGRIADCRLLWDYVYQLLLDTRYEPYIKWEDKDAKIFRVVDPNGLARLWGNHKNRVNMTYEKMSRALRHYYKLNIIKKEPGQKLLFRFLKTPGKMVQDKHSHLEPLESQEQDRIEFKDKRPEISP
The conditions noted are these: protein: recombinant; tags: N-terminal GST; dsDNA, one strand shown. In short, it runs like this:
as §1

For a further assay, the target named is ELF1 (Homo sapiens, UniProt P32519 1-619). As to conditions: protein: recombinant; tags: N-terminal GST; dsDNA, one strand shown. In short, it runs like this: as §1
A further assay addresses T9, ETV2 (Homo sapiens, UniProt O00321 1-342).
T9 sequence: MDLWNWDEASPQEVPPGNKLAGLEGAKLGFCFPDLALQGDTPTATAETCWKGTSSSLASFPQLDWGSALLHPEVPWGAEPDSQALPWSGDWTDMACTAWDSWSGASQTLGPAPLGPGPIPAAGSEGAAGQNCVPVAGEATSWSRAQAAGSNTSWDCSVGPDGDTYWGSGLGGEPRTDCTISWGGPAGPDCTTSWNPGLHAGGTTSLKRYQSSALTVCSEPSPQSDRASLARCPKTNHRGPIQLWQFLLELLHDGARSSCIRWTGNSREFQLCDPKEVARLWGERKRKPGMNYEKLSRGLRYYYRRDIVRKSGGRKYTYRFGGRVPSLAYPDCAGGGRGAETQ
As to conditions: protein: recombinant; tags: N-terminal GST; dsDNA, one strand shown. In short, it runs like this:
as §1

In the next assay the target is ETV6 (Homo sapiens, UniProt P41212 1-452). The conditions noted are these: protein: recombinant; tags: N-terminal GST; dsDNA, one strand shown. In short, it runs like this:
as §1

In a further assay the target is SPI1 (Homo sapiens, UniProt P17947 1-270). As to conditions: protein: recombinant; tags: N-terminal GST; dsDNA, one strand shown. In short, it runs like this: as §1

CRX, sequence (O43186 whole entry): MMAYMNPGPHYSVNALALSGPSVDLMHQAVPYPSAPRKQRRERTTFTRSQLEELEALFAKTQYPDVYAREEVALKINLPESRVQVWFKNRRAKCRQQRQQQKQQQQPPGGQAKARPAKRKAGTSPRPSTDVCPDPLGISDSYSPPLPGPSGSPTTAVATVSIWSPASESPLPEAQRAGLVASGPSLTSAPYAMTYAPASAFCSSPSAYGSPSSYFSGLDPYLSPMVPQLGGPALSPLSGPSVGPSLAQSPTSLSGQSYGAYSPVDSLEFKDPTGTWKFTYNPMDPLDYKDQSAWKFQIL
HSF1, sequence (Q00613 whole entry): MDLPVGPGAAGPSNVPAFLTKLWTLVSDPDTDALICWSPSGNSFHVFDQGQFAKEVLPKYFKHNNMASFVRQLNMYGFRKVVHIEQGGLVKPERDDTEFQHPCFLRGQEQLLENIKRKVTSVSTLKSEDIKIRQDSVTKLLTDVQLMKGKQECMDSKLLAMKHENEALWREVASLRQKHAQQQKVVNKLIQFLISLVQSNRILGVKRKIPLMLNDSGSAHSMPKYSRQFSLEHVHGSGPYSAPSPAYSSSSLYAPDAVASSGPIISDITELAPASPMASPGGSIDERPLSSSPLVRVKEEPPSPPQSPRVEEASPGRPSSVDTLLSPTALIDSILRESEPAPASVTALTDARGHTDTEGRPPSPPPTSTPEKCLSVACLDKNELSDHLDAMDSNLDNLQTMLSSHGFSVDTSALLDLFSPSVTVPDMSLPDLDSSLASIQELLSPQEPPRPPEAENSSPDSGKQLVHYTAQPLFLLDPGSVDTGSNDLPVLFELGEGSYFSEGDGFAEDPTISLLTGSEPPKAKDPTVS
ELF4, sequence (Q99607 whole entry): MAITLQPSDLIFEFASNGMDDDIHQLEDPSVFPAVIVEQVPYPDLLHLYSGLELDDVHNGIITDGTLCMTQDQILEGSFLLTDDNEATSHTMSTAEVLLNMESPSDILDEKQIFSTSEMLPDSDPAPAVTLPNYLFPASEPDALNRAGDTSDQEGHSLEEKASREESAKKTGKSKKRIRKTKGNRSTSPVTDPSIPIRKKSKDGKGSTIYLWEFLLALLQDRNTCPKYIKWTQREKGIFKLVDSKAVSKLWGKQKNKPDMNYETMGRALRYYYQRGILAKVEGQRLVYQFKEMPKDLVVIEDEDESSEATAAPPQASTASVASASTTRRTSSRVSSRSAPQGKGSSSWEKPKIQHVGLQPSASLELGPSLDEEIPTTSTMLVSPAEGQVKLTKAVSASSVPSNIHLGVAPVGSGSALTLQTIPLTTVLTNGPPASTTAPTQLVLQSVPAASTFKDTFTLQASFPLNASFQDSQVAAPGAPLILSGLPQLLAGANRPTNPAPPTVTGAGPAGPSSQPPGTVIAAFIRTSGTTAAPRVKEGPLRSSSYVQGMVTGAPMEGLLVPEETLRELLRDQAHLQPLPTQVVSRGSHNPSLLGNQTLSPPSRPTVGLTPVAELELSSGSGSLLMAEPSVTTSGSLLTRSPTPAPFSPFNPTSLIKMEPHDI
ELF1, sequence (P32519 whole entry): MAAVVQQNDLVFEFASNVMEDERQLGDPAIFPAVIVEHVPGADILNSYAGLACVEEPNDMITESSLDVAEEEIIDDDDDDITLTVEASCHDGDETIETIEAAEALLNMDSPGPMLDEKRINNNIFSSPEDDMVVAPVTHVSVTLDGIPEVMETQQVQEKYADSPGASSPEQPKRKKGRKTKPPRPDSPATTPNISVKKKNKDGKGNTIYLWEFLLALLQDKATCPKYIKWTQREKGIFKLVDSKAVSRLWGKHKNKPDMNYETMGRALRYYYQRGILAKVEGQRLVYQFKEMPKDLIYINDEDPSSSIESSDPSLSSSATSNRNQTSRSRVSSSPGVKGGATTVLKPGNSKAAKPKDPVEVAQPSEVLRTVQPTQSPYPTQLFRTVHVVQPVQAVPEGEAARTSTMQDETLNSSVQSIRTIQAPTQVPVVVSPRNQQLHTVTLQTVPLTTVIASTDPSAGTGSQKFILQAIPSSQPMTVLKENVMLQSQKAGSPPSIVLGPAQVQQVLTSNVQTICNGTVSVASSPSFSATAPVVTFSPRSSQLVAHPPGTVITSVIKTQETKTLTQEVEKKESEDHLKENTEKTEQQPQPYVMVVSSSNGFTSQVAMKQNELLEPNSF
ETV6, sequence (P41212 whole entry): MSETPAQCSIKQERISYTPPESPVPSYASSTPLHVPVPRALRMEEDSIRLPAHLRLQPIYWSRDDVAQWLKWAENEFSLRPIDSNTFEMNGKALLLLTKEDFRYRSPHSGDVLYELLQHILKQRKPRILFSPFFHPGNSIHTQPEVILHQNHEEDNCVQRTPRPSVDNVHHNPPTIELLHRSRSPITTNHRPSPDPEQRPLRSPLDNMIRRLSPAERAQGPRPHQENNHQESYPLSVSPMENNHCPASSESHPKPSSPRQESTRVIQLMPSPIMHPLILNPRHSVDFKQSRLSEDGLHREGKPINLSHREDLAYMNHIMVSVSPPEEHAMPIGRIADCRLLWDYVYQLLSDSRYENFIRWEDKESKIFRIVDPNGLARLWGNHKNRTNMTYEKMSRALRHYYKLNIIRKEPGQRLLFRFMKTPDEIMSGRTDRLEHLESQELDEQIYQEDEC

Take CCAGCT: the binding signal is 1.06 fold enrichment (6-mer frequency, TF over GST control) in the assay with EHF; 1.02 fold enrichment (6-mer frequency, TF over GST control) with ELK3; 1.03 fold enrichment (6-mer frequency, TF over GST control) with HSF1; 1.02 fold enrichment (6-mer frequency, TF over GST control) with ELF4; 1.14 fold enrichment (6-mer frequency, TF over GST control) in the assay with ELK4; 1.04 fold enrichment (6-mer frequency, TF over GST control) in the assay with ELF3. Further, the binding signal is 1.1 fold enrichment (6-mer frequency, TF over GST control) with CRX; 1.01 fold enrichment (6-mer frequency, TF over GST control) with ERF; 1.03 fold enrichment (6-mer frequency, TF over GST control) in the assay with ETV3L; 1 fold enrichment (6-mer frequency, TF over GST control) with ETV3.
As to AGAAGA, the binding signal is 1.68 fold enrichment (6-mer frequency, TF over GST control) with HSF1; 1.05 fold enrichment (6-mer frequency, TF over GST control) in the assay with ELK4; 1.03 fold enrichment (6-mer frequency, TF over GST control) with ELF3; 1.14 fold enrichment (6-mer frequency, TF over GST control) with CRX; 1.01 fold enrichment (6-mer frequency, TF over GST control) in the assay with ETV7.
Regarding TTAGTG, the binding signal with HSF1 was 1.3 fold enrichment (6-mer frequency, TF over GST control); with ELK4, 1.11 fold enrichment (6-mer frequency, TF over GST control); with CRX, 1.89 fold enrichment (6-mer frequency, TF over GST control).
In the case of GAATGA, the binding signal is 1 fold enrichment (6-mer frequency, TF over GST control) with ELF1; 1.02 fold enrichment (6-mer frequency, TF over GST control) in the assay with ELK3; 1.15 fold enrichment (6-mer frequency, TF over GST control) with HSF1; 1 fold enrichment (6-mer frequency, TF over GST control) in the assay with ELF4; 1.11 fold enrichment (6-mer frequency, TF over GST control) with ETV2; 1.07 fold enrichment (6-mer frequency, TF over GST control) with ELF3. Further, the binding signal with ETV6 is 1.02 fold enrichment (6-mer frequency, TF over GST control).
Turning to TACGAG, the binding signal in the assay with HSF1 was 1.26 fold enrichment (6-mer frequency, TF over GST control); with ELF3 it was 1.02 fold enrichment (6-mer frequency, TF over GST control); with CRX it was 1.05 fold enrichment (6-mer frequency, TF over GST control).
As for CGAGAT, the binding signal with HSF1 was 1.52 fold enrichment (6-mer frequency, TF over GST control); with ETV2, 1.07 fold enrichment (6-mer frequency, TF over GST control); with CRX, 1.27 fold enrichment (6-mer frequency, TF over GST control).
Turning to AGGGAT, the binding signal was 1.1 fold enrichment (6-mer frequency, TF over GST control) with HSF1 and 1.49 fold enrichment (6-mer frequency, TF over GST control) in the assay with CRX.
Consider GTAGAA, for which the binding signal with SPI1 is 1.01 fold enrichment (6-mer frequency, TF over GST control); in the assay with HSF1, 1.47 fold enrichment (6-mer frequency, TF over GST control); in the assay with ELF3, 1.06 fold enrichment (6-mer frequency, TF over GST control).
Regarding TTAGAG, the binding signal with HSF1 is 1.25 fold enrichment (6-mer frequency, TF over GST control); with ETV2, 1.01 fold enrichment (6-mer frequency, TF over GST control); in the assay with CRX, 1.77 fold enrichment (6-mer frequency, TF over GST control).

These data come from article PMC7862700, “An all-to-all approach to the identification of sequence-specific readers for epigenetic DNA modifications on cytosine”.
